High-throughput results: PubChem BioAssay, several laboratories
CHT block: human CHT choline transport inhibition. Q9GZV3. CHT-expressing cells, membrane potential dye, choline response; hits give low values. B-score at 10 µM. 310,000 tested, 0.86% active. AID 488975;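 active = B-score over 3 SD under the library average, and starting fluorescence ratio not unusually high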;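 note: choline stimulus applied at its EC90 after an EC20 pre-addition; B-score computed on integrated fluorescence ratio after choline addition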
Target sequence (Q9GZV3 whole entry, looked up): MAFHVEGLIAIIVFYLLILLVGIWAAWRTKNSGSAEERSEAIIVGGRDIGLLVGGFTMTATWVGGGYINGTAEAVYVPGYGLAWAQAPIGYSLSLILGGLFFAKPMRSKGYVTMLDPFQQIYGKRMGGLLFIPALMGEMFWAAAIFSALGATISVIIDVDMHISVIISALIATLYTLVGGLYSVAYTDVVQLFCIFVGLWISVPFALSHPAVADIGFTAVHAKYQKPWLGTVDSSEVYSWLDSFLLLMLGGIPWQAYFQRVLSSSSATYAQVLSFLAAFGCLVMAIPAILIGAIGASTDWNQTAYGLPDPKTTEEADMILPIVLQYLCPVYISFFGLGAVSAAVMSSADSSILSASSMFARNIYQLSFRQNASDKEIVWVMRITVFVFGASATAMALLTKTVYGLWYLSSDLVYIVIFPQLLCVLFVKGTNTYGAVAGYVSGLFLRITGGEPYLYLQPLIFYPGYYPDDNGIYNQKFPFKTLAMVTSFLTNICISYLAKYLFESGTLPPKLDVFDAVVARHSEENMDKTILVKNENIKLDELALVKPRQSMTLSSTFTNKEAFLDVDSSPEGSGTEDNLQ
TAG inh: triacylglycerol accumulation inhibition; H9c2 cells, Nile Red lipid (TAG) fluorescence; cells loaded with 200 µM oleic acid; 230,000 tested, 0.66% active; inhibition, % at 12.5 µM;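 active = pattern-corrected inhibition of lipid staining of at least 50% with the nuclear-stain viability signal not falling by more than 50%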;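 note: 0% = DMSO wells and 100% = triacsin C control wells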
CHT allo act: human CHT allosteric activation; CHT-expressing cells, membrane potential dye, choline EC20; hits give high values; LV-AA mutant CHT in HEK293 cells; B-score at 10 µM; 310,000 tested, 0.49% active;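 active = initial fluorescence not abnormally high and integrated response B-score, plate-corrected, over 3 SD above library mean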
Kir21 inh: blocks the mouse Kir2.1 inward-rectifier potassium channel | HEK293-Kir2.1, FluxOR thallium flux fluorescence; hits give low values | B-score at 10 µM | 310,000 tested, 0.85% active;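 active = fluorescence ratio B-score at or below minus 3 SD of library scores, with starting-brightness B-score within 2 SD, cut at about -4.2 in these data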;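 note: channel flux triggered by added potassium and thallium sulfate stimulus; B-score of peak minus minimum fluorescence over baseline after thallium stimulus; more negative B-score means stronger Kir2.1 block with less thallium influx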
H9c2 TAG conf: triacylglycerol accumulation inhibition, confirmation | shares compounds with TAG inh | H9c2 lipid accumulation, Nile Red fluorescence; cells loaded with 200 µM oleic acid | inhibition, % at 12.5 µM | 990 tested, 71% active;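 active = mean inhibition across replicates of 40% or more; inactive = mean inhibition below 40%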;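 note: plate controls were DMSO only wells for no effect and Triacsin C treated wells for full effect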
* hit, by the source's call. A selection: hits, their analogues and other compounds. The true share with any hit is near 2%.

Results for CCCCC(CCC(=O)Nc1ccn(-c2ccccc2)n1)C(=O)O (configuration not stated) ?
CHT block: inactive; TAG inh: -8; CHT allo act: inactive; Kir21 inh: -0.54

What do the screens show for `COC(=O)c1ccc(C2=NOC(C)(c3nnc(-c4cccc(Cl)c4)o3)C2)cc1` (configuration not stated)?
CHT block: inactive; CHT allo act: inactive; Kir21 inh: -0.91

What do the screens show for `Cc1cc(NC(=O)CSc2nc3ccccc3c(=O)n2C2CCCC2)no1`?
CHT block: inactive; TAG inh: 90*; CHT allo act: inactive; Kir21 inh: 0.7; H9c2 TAG conf: 69*

How did COc1cc(C(=S)N2CCOCC2)cc(OC)c1O do in these assays?
CHT block: inactive; TAG inh: 11; CHT allo act: inactive; Kir21 inh: 1.1

Results for CCc1ccc2c(COC(=O)C3CSC4(C)CCC(=O)N34)cc(=O)oc2c1 (configuration not stated) ?
TAG inh: 30

Results for CN1CCN(C(=O)c2ccc(COc3ccc(C(C)(C)C)cc3)o2)CC1 ?
CHT block: inactive; TAG inh: 4; CHT allo act: inactive; Kir21 inh: 0.44

Results for C=CCC[C@@H](Cc1ccc(F)cc1)C(=O)OC[C@@H](Cc1c[nH]c2ccccc12)NC(=O)[C@H](CC=C)CC(=O)N(CCO)Cc1ccccc1 ?
TAG inh: 57*; H9c2 TAG conf: 71*

How did CN1CCN(c2ccc(Cl)cc2NC(=O)c2nn(-c3ccccc3)c(=O)c3ccccc23)CC1 do in these assays?
TAG inh: 52*; Kir21 inh: -0.02; H9c2 TAG conf: 27

Results for Cc1cccc(NC(=S)NNC(=O)c2ccc(O)cc2O)c1C ?
CHT block: inactive; TAG inh: 9; CHT allo act: inactive; Kir21 inh: 0.01

Results for COc1ccc(CC(=O)NCc2ccccc2F)cc1S(=O)(=O)N1CCOCC1 ?
TAG inh: 2

How did c1ccc(CCc2nc(-c3ccccc3)no2)cc1 do in these assays?
CHT block: inactive; TAG inh: -22; CHT allo act: inactive; Kir21 inh: 0.94

What do the screens show for `CCCCCc1cc(=O)oc2c(C(CCN3CCN(c4ccccc4)CC3)c3ccc4c(c3)OCO4)c(OC)cc(OC)c12` (configuration not stated)?
CHT block: inactive; TAG inh: 65*; CHT allo act: inactive; Kir21 inh: 0.34; H9c2 TAG conf: 74*

Results for COc1ccc(/C=N/Nc2ccc(C(=O)O)cc2)c(OC)c1OC ?
CHT block: inactive; CHT allo act: inactive; Kir21 inh: -0.33

How did CN(C)c1ccc(NC(=O)CSc2nc3ccccc3c(=O)n2C2CCCCC2)cc1 do in these assays?
CHT block: inactive; TAG inh: 55*; CHT allo act: inactive; Kir21 inh: -0.62; H9c2 TAG conf: 49*

How did COc1ccc(Nc2cc(C)c3cc([N+](=O)[O-])ccc3n2)cc1 do in these assays?
CHT block: inactive; CHT allo act: inactive; Kir21 inh: -1

Results for O=C(O)CC12CC3CC(C1)CC(n1ncc(NCc4ccc5c(c4)OCO5)c(Cl)c1=O)(C3)C2 ?
CHT block: inactive; CHT allo act: inactive; Kir21 inh: -0.83

Results for Cc1ccccc1NC(=O)Cn1nc(C)c2ccccc2c1=O ?
CHT block: inactive; CHT allo act: inactive; Kir21 inh: 2

What do the screens show for `COc1cc(C(C(=O)NC(C)(C)C)N(C(=O)CNC(=O)c2cccs2)c2cccnc2)cc(OC)c1OC` (configuration not stated)?
CHT block: inactive; CHT allo act: inactive; Kir21 inh: 1.6

What do the screens show for `Cc1cc(C)n2nc(C(=O)Nc3ccc4c(c3)OCCO4)nc2n1`?
TAG inh: 10

What do the screens show for `O=C(NNC(=O)c1cccnc1)Nc1cccc(Cl)c1Cl`?
CHT block: inactive; CHT allo act: inactive; Kir21 inh: -0.61

Results for COc1cccc(-c2cnc(C(O)c3cc(Cl)cc(Cl)c3)[nH]2)c1 (configuration not stated) ?
TAG inh: -3

What do the screens show for `Nc1ccc2ccccc2c1N=Nc1ccccc1`?
TAG inh: 56*; H9c2 TAG conf: 53*

How did Cc1ccc(S(=O)(=O)CCC(=O)OCC(=O)N2c3ccccc3NC(=O)C2(C)C)cc1 do in these assays?
CHT block: inactive; TAG inh: 8; CHT allo act: inactive; Kir21 inh: 1.9

Results for Cc1ccc(-c2cc(C(F)F)n3ncc(C(=O)Nc4c(C)nn(Cc5c(Cl)cccc5Cl)c4C)c3n2)cc1 ?
CHT block: inactive; TAG inh: 89*; CHT allo act: inactive; Kir21 inh: 1.7; H9c2 TAG conf: 47*

What do the screens show for `C=CCn1cnc2c(c1=O)c1nc3ccccc3nc1n2/N=C/c1cc(OC)c(OC)c(OC)c1`?
CHT block: inactive; TAG inh: 79*; CHT allo act: inactive; Kir21 inh: 0.78; H9c2 TAG conf: 37

Results for CC(C)C(C)(C#N)NC(=O)CSc1nc2scc(-c3ccco3)c2c(=O)n1-c1ccccc1 (configuration not stated) ?
CHT block: inactive; TAG inh: 70*; CHT allo act: inactive; Kir21 inh: 0.51; H9c2 TAG conf: 44*

How did CCOc1ccc(NC(=O)Cn2nnc(-c3ccccc3NC(=O)C3CC3)n2)cc1 do in these assays?
CHT block: inactive; TAG inh: 72*; CHT allo act: inactive; Kir21 inh: 0.37; H9c2 TAG conf: 40

How did CCCC(C(=O)NC(C)(C)C)N(Cc1ccccc1)C(=O)c1snc(C(N)=O)c1N (configuration not stated) do in these assays?
TAG inh: 69*; H9c2 TAG conf: 0

Results for COc1ccc(C(CNC(=O)Cc2ccc3ccccc3c2)N(C)C)cc1 (configuration not stated) ?
CHT block: inactive; CHT allo act: inactive; Kir21 inh: -1.3

How did Cc1cc(OCc2cccc(S(=O)(=O)N3CCOCC3)c2)ccc1Cl do in these assays?
TAG inh: -8

Results for O=c1c2c3nc4ccccc4nc3n(/N=C/c3ccccn3)c2ncn1-c1ccccc1 ?
CHT block: inactive; TAG inh: 72*; CHT allo act: inactive; Kir21 inh: 0.62; H9c2 TAG conf: 71*

Results for CCCCCc1ccc(-c2cn(Cc3ccc(C(=O)c4ccccc4)cc3)nn2)cc1 ?
CHT block: inactive; TAG inh: 61*; CHT allo act: inactive; Kir21 inh: -1.2; H9c2 TAG conf: 51*

What do the screens show for `COc1cc(CNC(=O)Nc2nc(C(N)Cc3ccc(Cl)cc3)cs2)cc(OC)c1OC` (configuration not stated)?
TAG inh: 67*; H9c2 TAG conf: 94*

What do the screens show for `CC(C)NS(=O)(=O)c1ccc(NCCCn2ccnc2)c([N+](=O)[O-])c1`?
CHT block: inactive; CHT allo act: inactive; Kir21 inh: 0.84

How did Cc1cccc(NC(=O)CSc2cccc3cccnc23)c1 do in these assays?
CHT block: inactive; TAG inh: 59*; CHT allo act: inactive; Kir21 inh: -0.28; H9c2 TAG conf: -14

How did CN(Cc1ccccc1)C(=O)COC(=O)c1ccc(Cl)cc1N do in these assays?
CHT block: inactive; TAG inh: 2; CHT allo act: inactive; Kir21 inh: -1.5

Results for CCN(CC)CCNc1nc(-n2nc(C)cc2C)nc2sc3c(c12)CC(C)(C)OC3 ?
CHT block: inactive; TAG inh: 55*; CHT allo act: inactive; Kir21 inh: -3.5; H9c2 TAG conf: 56*
